Results filed as inconclusive are left out. Unmarked numbers belong to inactive results. Active and inactive are the calls of the source. Calls come from the whole dose curve; as a rule, active = well fitted cell-killing curve with a large enough effect; inconclusive = small, poorly fitted or top-dose-only effect, or effect the other way; inactive = no such curve, though single readings can be large or run the other way.
assay: Quantitative High-Throughput drug screen in 47 multiple myeloma cell lines against the NCATS MIPE library collection: KMM1_JCRB cell viability assay (AID 1918960); conditions: KMM1 myeloma viability, CellTiter-Glo ATP luminescence, 48 h; series mostly up to 45.8 µM; viability (% of DMSO): at the top concentration; note: nearly all actives have a fitted effect of over 30% in size
Outline: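 500 cells/well; MIPE 4.0 library pinned in; 48 h, 37 °C, 5% CO2; CellTiter-Glo ATP luminescence. Controls: DMSO = 100% viability, medium only = 0%.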
Potency is the fitted concentration of half-maximal effect.

In order of falling “viability (% of DMSO)” value:
1. N#CC(=C(O)c1ccc(Cl)cc1Cl)c1nc2cc(Cl)ccc2c(=O)[nH]1  115%
2. c1coc(CNc2ncnc3nc[nH]c23)c1  95.7%
3. C#C[C@]1(O)CC[C@@H]2[C@@H]3CCC4=CC(=O)CC[C@@H]4[C@H]3CC[C@@]21CC  81.7%
4. CC(C=CC=C(C)C=CC1=C(C)CCCC1(C)C)=CC=CC=C(C)C=CC=C(C)C=CC1=C(C)CCCC1(C)C  76.1%

With `COc1cc(C(=O)NC2CCN(C)CC2)ccc1Nc1ncc2c(n1)N(C1CCCC1)CCC(=O)N2C(C)C` the Potency was 16.6 µM (active).

Reference: PubChem BioAssay (NCATS)
